Measured values reported in the supplement of paper PMC12532568.
Counter-ions that a name gives are not always drawn.

System: Danio rerio larvae Tg(actc1b:ZsGreen-LC3), 3 dpf
Test: LC3 puncta relative area vs vehicle, without NH4Cl (log2 fold change); higher = more autophagosomes
Settings: 10 µM; treatment time 16 h; NH4Cl: none
Description: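 Transgenic Tg(actc1b:ZsGreen-map1lc3) zebrafish larvae (2 dpf) were treated for 16 h with Tocris library compounds at 10 µM (n = 12 larvae per compound). Skeletal-muscle LC3 puncta area relative to body area was measured by high-content confocal imaging before and after 4 h of 100 mM NH4Cl (autophagic flux), normalised to vehicle (DMSO), and reported as log2 fold change.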

SMILES | LC3 puncta (log2)
CCC(C)N(C)C(=O)c1cc2ccccc2c(-c2ccccc2Cl)n1 (stereo not given) | -0.0562
c1ccc(CN(CC2=NCCN2)c2ccccc2)cc1 [Antazoline hydrochloride] | 0.664
NC(N)=Nc1ccc(Cl)cc1 [4-Chlorophenylguanidine hydrochloride] | -0.45
O=C(O)C=C1CCCc2ccccc2C1O (stereo not given) | 0.299
CC(C)Oc1ccc2c(=O)c3cc(C(=O)O)ccc3oc2c1 | 0.473
CCCC[C@@H](C=O)NC(=O)[C@H](CC(C)C)NC(=O)OCc1ccccc1 [Calpeptin] | 1.15
N[C@@H](CSS(=O)(=O)O)C(=O)O [S-Sulfo-L-cysteine sodium salt] | -0.101
c1ccc2sc(N3CCN(Cc4ccc5c(c4)OCO5)CC3)nc2c1 [2-[1-(4-Piperonyl)piperazinyl]benzothiazole] | 0.135
CC(C)[N+]1(C)[C@@H]2CC[C@H]1C[C@@H](OC(=O)C(CO)c1ccccc1)C2 (stereo not given in full) [Ipratropium bromide] | -0.65
N=C(N)S/C=C\C(=O)O [ZAPA sulfate] | 0.0963
O=C1c2ccccc2CCC1CNCCc1ccc(O)cc1 (stereo not given) [HEAT hydrochloride] | 0.103
NC(=O)c1cccc(N)c1 [3-Aminobenzamide] | 0.336
O=C(O)c1cc(O)c2ccc(Cl)cc2n1 [7-Chlorokynurenic acid] | 0.0331
O=[N+]([O-])c1cc2nc(O)c(O)nc2cc1[N+](=O)[O-] | 0.0864
CNCCCCOc1ccccc1Cc1ccccc1 [Bifemelane] | 0.531
CN(C)CCCCSC(=N)N | 0.222
c1cc2c(cc1C1CCCCC1)c1c3n2CCNC3CCC1 (stereo not given) [Tetrindole mesylate] | 0.672
O=C1CC2(CCCC2)CC(=O)N1CCCCNCC1COc2ccccc2O1 (stereo not given) | -0.00847
COc1cc2c(CCNC(C)=O)c[nH]c2cc1Cl [6-Chloromelatonin] | -0.363
Cc1ccc2c(c1)c1c3n2CCNC3CCC1 (stereo not given) [Pirlindole mesylate] | 0.028

SMILES | LC3 puncta (log2)
CCN(CC)CCOCCOC(=O)C1(c2ccccc2)CCCC1 [Carbetapentane citrate] | -0.0165
CC(=O)N1CCN(C)CC1 [1-Acetyl-4-methylpiperazine hydrochloride] | 0.18
COc1cc2nc(N3CCN(C(=O)c4ccco4)CC3)nc(N)c2cc1OC [Prazosin hydrochloride] | -0.131
CCc1nc(N)nc(N)c1-c1ccc(Cl)cc1 [Pyrimethamine] | 0.169
COc1cc(C(=O)OCCCN2CCCN(CCCOC(=O)c3cc(OC)c(OC)c(OC)c3)CC2)cc(OC)c1OC [Dilazep] | 0.175
O=C(O)C1=CCCNC1 [Guvacine hydrochloride] | -0.168
O=[N+]([O-])c1cccc2cn[nH]c12 [7-Nitroindazole] | 0.16
O=C(O)c1cccnc1C(=O)O [Quinolinic acid] | 0.278
N[C@H](C(=O)O)c1ccc(O)c(C(=O)O)c1 [(S)-3-Carboxy-4-hydroxyphenylglycine] | 0.267
C/N=C(/NC#N)NCCSCc1csc(NC(=N)N)n1 [Tiotidine] | 0.383
C1COC(NC(C2CC2)C2CC2)=N1 [Rilmenidine hemifumarate] | 0.278
CC(C)NCC(O)c1ccc2ccccc2c1 (stereo not given) [Pronethalol hydrochloride] | 0.437
CC(=O)N[C@@H](CC(=O)N[C@@H](CCC(=O)O)C(=O)O)C(=O)O [Spaglumic acid] | -0.106
S=C(S)N1CCCC1 [Pyrrolidinedithiocarbamate ammonium] | 0.439
NC(=O)Nc1sc(-c2ccc(F)cc2)cc1C(N)=O | 0.302
O=C(O)c1cc(=O)c2c(Cl)cc(Cl)cc2[nH]1 [5,7-Dichlorokynurenic acid] | -0.0706
CCN(CC)CCOC(=O)C1(c2ccc([N+](=O)[O-])cc2)CCCC1 [Nitrocaramiphen hydrochloride] | 0.254
CC(C)NC[C@H](O)COc1ccc(CC(N)=O)cc1 [(S)-(-)-Atenolol] | 0.12
COc1ccc2[nH]c(-c3ccccc3)c(CCNC(C)=O)c2c1 [2-Phenylmelatonin] | 0.513
CC(CCCCC(=O)Nc1ccc(C(F)(F)F)cc1)NCCc1cnc[nH]1 (stereo not given) [HTMT dimaleate] | 0.258
